# Measurements from PubChem BioAssay (NCI).
# This is part of a sample that, as a whole, favours compounds with a hit. Of some 83,000 tested, about 20% had one in any assay.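 Growth was measured after 48 h exposure to one concentration of compound in 96-well plates. Values under 10 count as active.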 Activity calls are given as the source filed them.
# Tested on: U251 CNS
# Assay: NCI-60 one-dose screen, 48 h (100 = growth as untreated, 0 = no growth, -100 = all killed)
# Settings: 10 µM unless noted
row,SMILES,growth
1,O=[N+]([O-])c1cccc(N=NNc2cccc([N+](=O)[O-])c2)c1,82.8% (inactive)
2,Cc1ccc(N)c(O)c1,92.7% (inactive)
3,CCN(CC)c1ccc2cc(NC(=O)OCCNC(=O)CCNC(=O)[C@H](CC(C)C)NC(=O)C(C)(C)NC(=O)C(C)(C)NC(=O)[C@H](CC(C)C)NC(=O)CCNC(=O)C(C)(C)NC(=O)[C@H](CC(C)C)NC(=O)CCNC(=O)[C@@](C)(CC)NC(=O)[C@H](C)NC(=O)CCNC(=O)C(C)(C)NC(=O)[C@H](C)NC(=O)[C@@H]3CCCN3C(=O)[C@@](C)(CC)NC(=O)[C@H](Cc3ccccc3)NC(=O)C3CCCN3C(=O)C(C)(C)NC(=O)C3CCCN3C(=O)C(C)(C)NC(C)=O)c(=O)oc2c1 (some centres not stated),-85.6% (active)
4,COC(=O)[C@]12CCC(C)(C)C[C@H]1C1=CC[C@@H]3[C@@]4(C)C/C(=C/c5cccnc5)C(=O)C(C)(C)[C@@H]4CC[C@@]3(C)[C@]1(C)CC2,-38.2% [100 µM] (active)
5,CC(C)[C@H]1COC(=O)N1[C@@H]1C(=O)N([C@@H](CCC(=O)N2CCN(C3CCCC3)CC2)C(=O)N[C@@H]2CCCc3ccccc32)[C@@H]1/C=C/c1cccc(Cl)c1,46.6% (inactive)
6,CCN=Cc1c(O)c(O)c(C(C)C)c2cc(C)c(-c3c(C)cc4c(C(C)C)c(O)c(O)c(C=NCC)c4c3O)c(O)c12,25.8% (inactive)
7,O=c1cc(-c2ccccc2)oc2c(O)c(O)ccc12,43.1% (inactive)
8,COc1ccc(C2NC(=O)C(C#N)c3c2sc2c(F)cccc32)cc1 (configuration not stated),47.3% (inactive)
9,COc1cc(-c2nc(SCCC(C)C)nc(Nc3ccccc3)c2C#N)cc(OC)c1OC,85% (inactive)
10,O=C(N/N=C\c1cc(Cl)ccc1O)N/N=C/c1cc(Cl)ccc1O,49.9% (inactive)
11,Cc1ccc(S(=O)(=O)Oc2ccc([N+](=O)[O-])cc2[N+](=O)[O-])cc1,94.4% (inactive)
12,COCCCNc1nc(NC(=O)c2cc(OC)cc(OC)c2)cc(-c2cccnc2)n1,96.8% (inactive)
13,CC1(C)CC[C@]2(C(=O)O)CC[C@]3(C)C(=CC[C@@H]4[C@@]5(C)C/C(=C/c6ccco6)C(=O)C(C)(C)[C@@H]5CC[C@]43C)[C@@H]2C1,-36.1% [100 µM] (active)
14,O=C(N=c1n(-c2ccccc2)nc2n1CCN2C1=NCCN1)c1ccc(Cl)cc1,80.8% (inactive)

# Tested on: PC-3 prostate
# Assay: as above
# Settings: 10 µM unless noted
row,SMILES,growth
1,CC1=CCc2ccccc21,86.2% (inactive)
2,O=C1Nc2ccccc2/C1=C/C(=O)c1ccc(N2CCCCC2)cc1,52.7% (inactive)
3,COc1ccc2nc3c(cc2c1)C(=O)CC(c1ccccc1)C3 (configuration not stated),28.8% (inactive)
4,Oc1ccc(N=Nc2nccs2)c(O)c1,55.2% (inactive)
5,Cc1cc(-c2ccc(N=Nc3c(S(=O)(=O)O)cc4cc(S(=O)(=O)O)cc(N)c4c3O)c(C)c2)ccc1N=Nc1cc(S(=O)(=O)O)c2ccccc2c1O,96.9% (inactive)
6,C#CCNC(=O)CC[C@]1(C)[C@H]2CC[C@@H]3[C@@H]([C@@](C)(O)CCC=C(C)C)CC[C@@]3(C)[C@]2(C)CC[C@H]1C(=C)C,20.5% [100 µM] (inactive)
7,CC(=O)Nc1ccc2nc3ccc(NC(C)=O)cc3[n+](-c3ccccc3)c2c1,104% (inactive)
8,CCN(CC)CCCCCCNc1cccc2cc(Br)cnc12,54.2% (inactive)
9,COc1ccc(NC(=S)NNc2ccc(-c3ccc(OC)c(OC)c3)nn2)cc1,104% (inactive)
10,O=[N+]([O-])c1cc([N+](=O)[O-])c(NN=C(c2ccc(O)cc2)c2ccc(O)cc2)cc1Cl,-80.8% (active)
11,CC(C)C1=NOC(=O)C1=Cc1cn(-c2ccccc2)nc1-c1cccc([N+](=O)[O-])c1,73% (inactive)
12,C=C(C)[C@@H]1CC[C@]2(C(=O)NCCNCCNCCN)CC[C@]3(C)[C@H](CC[C@@H]4[C@@]5(C)CC[C@H](O)C(C)(C)[C@@H]5CC[C@]43C)[C@@H]12,1.07% [100 µM] (active)
13,O=C1COCCN1c1ccc(Nc2nc(Cl)nc(N3CCOCC3)n2)cc1,96.8% (inactive)
14,Cn1cc(-c2noc(-c3cn(C)c4ncc(F)cc34)n2)c2cc(Br)ccc21,75.3% (inactive)
15,CC1(C)NCCC[C@]2(C)[C@H]3C=CC4=C5C[C@](C)(CO)CC[C@]5(C)CC[C@@]4(C)[C@]3(C)CC[C@@H]12,-79.1% [100 µM] (active)
16,CCCC(NC(=O)OCc1ccccc1)C(=O)O (configuration not stated),93.8% (inactive)
17,CC(C)C1=NOC(=O)C1=Cc1cn(-c2ccccc2)nc1-c1ccc(Cl)cc1,78.7% (inactive)
18,COc1cc(OC)cc(C(=O)Nc2cc(-c3cccnc3)nc(NCCCN3CCOCC3)n2)c1,85.4% (inactive)
19,Brc1ccc2c(c1)CN(C1CCCCC1)CO2,91.6% (inactive)

row,SMILES,growth
1,CC/C=C(\C)C(CCC)(CN=O)C(=O)OCC (configuration not stated),98.3% (inactive)
2,O=C(Nc1ccc(F)cc1)c1ccccc1,108% (inactive)
3,O=C(O)c1cccc(CN2CCN(c3cc4c(cc3F)c(=O)c(C(=O)O)cn4C3CC3)CC2)c1O,93.7% (inactive)
4,COC(=O)c1c(C)[nH]c(/C=C2\N=C(c3ccc[nH]3)C=C2OC)c1C,9.06% (active)
5,C=CCCC1(C)NC(=O)NC1=O (configuration not stated),86.5% (inactive)
6,O=[N+]([O-])c1cccc(N=NNc2cccc([N+](=O)[O-])c2)c1,86.4% (inactive)
7,Cc1ccc(N)c(O)c1,75.8% (inactive)
8,CCN(CC)c1ccc2cc(NC(=O)OCCNC(=O)CCNC(=O)[C@H](CC(C)C)NC(=O)C(C)(C)NC(=O)C(C)(C)NC(=O)[C@H](CC(C)C)NC(=O)CCNC(=O)C(C)(C)NC(=O)[C@H](CC(C)C)NC(=O)CCNC(=O)[C@@](C)(CC)NC(=O)[C@H](C)NC(=O)CCNC(=O)C(C)(C)NC(=O)[C@H](C)NC(=O)[C@@H]3CCCN3C(=O)[C@@](C)(CC)NC(=O)[C@H](Cc3ccccc3)NC(=O)C3CCCN3C(=O)C(C)(C)NC(=O)C3CCCN3C(=O)C(C)(C)NC(C)=O)c(=O)oc2c1 (some centres not stated),-91.2% (active)
9,COC(=O)[C@]12CCC(C)(C)C[C@H]1C1=CC[C@@H]3[C@@]4(C)C/C(=C/c5cccnc5)C(=O)C(C)(C)[C@@H]4CC[C@@]3(C)[C@]1(C)CC2,-16.3% [100 µM] (active)
10,CC(C)[C@H]1COC(=O)N1[C@@H]1C(=O)N([C@@H](CCC(=O)N2CCN(C3CCCC3)CC2)C(=O)N[C@@H]2CCCc3ccccc32)[C@@H]1/C=C/c1cccc(Cl)c1,25.7% (inactive)
11,CCN=Cc1c(O)c(O)c(C(C)C)c2cc(C)c(-c3c(C)cc4c(C(C)C)c(O)c(O)c(C=NCC)c4c3O)c(O)c12,29.4% (inactive)
12,O=c1cc(-c2ccccc2)oc2c(O)c(O)ccc12,67.4% (inactive)
13,COc1ccc(C2NC(=O)C(C#N)c3c2sc2c(F)cccc32)cc1 (configuration not stated),52.4% (inactive)
14,COc1cc(-c2nc(SCCC(C)C)nc(Nc3ccccc3)c2C#N)cc(OC)c1OC,83.8% (inactive)
15,O=C(N/N=C\c1cc(Cl)ccc1O)N/N=C/c1cc(Cl)ccc1O,40% (inactive)
16,Cc1ccc(S(=O)(=O)Oc2ccc([N+](=O)[O-])cc2[N+](=O)[O-])cc1,83.6% (inactive)
17,COCCCNc1nc(NC(=O)c2cc(OC)cc(OC)c2)cc(-c2cccnc2)n1,87.3% (inactive)
18,CC1(C)CC[C@]2(C(=O)O)CC[C@]3(C)C(=CC[C@@H]4[C@@]5(C)C/C(=C/c6ccco6)C(=O)C(C)(C)[C@@H]5CC[C@]43C)[C@@H]2C1,-16% [100 µM] (active)
19,O=C(N=c1n(-c2ccccc2)nc2n1CCN2C1=NCCN1)c1ccc(Cl)cc1,72.7% (inactive)
